These entries were drawn from the full list.
aSyn 5UTR act – Activators via SNCA 5'UTR binding, MLPCN | alpha-synuclein 5'UTR reporter, activators screen | activity score, % (tested at 7.5 µM), hits read low | hit rate 7.1% among 300,000 | AID 1814, 2009; in the data active means activity score below about -60%
* marks the source's active call; other numbers are inactive results.

SMILES	aSyn 5UTR act
[O-][n+]1c2c(nc3c1-c1ccccc1C3O)CCCC2 (stereo not drawn)	-77*
CC(C)(C)c1ccc(NC(=O)Nc2ccc(OCC(=O)N3CCOCC3)cc2)cc1	-72*
CC(=O)c1sc(NC(=O)c2ccc3c(c2)OCO3)nc1C	-136*
O=C(NC1CCCCC1)C(=O)c1c[nH]c2ccccc12	-115*
COc1ccc2c(c1)O/C(=C\c1ccccc1C)C2=O	-131*
COc1ccc(NC(=S)N2CCc3ccccc32)cc1OC	-83*
O=C(CCl)Oc1ccc2occ(C(=O)c3cccs3)c2c1	-193*
COc1ccc(-c2nnc(NC(=O)C3CCCO3)s2)cc1 (stereo not drawn)	-112*
O=C(Nc1cccnc1)c1cc(-c2cc(Cl)ccc2O)n[nH]1	-219*
Cc1ccc(Oc2ccc(Cl)cc2N)cc1	-85*
O=C(Nc1ccc(Br)cc1)N1CCc2ccccc2C1	-161*
CN(C)CCCN(C(=O)c1ccc2c(c1)CCCC2)c1nc2ccc(F)cc2s1	-157*
Cc1ccc(C(=O)Nc2nnn(C)n2)cc1	-76*
COc1cccc(N2CCN(C(=O)c3ccc(CS(=O)c4ccc(Cl)cc4)o3)CC2)c1 (stereo not drawn)	107
COc1ccc(/C=C2\CN(Cc3ccccc3)C/C(=C\c3ccc(OC)cc3OC)C2=O)c(OC)c1	-68*
Cc1ccc(NC(=O)CSCc2ccco2)cc1	-130*
O=C(ONc1ccc(N=NC(=O)c2ccccc2O)cc1)c1ccccc1	-86*
COc1cccc(C(=O)Nc2cccc(OC(C)=O)c2)c1	-90*
COc1cccc(/C=N/NC(=O)c2cc3c(OC)cccc3[nH]2)c1O	86
Cc1cc(C)cc(C(=O)O/N=C(\N)c2ccc(Br)cc2)c1	-83*
O=C(Nc1ccc(CN2CCCCC2)cc1)Nc1ccccc1Cl	-90*
CCc1sc(C(=O)Nc2nccs2)cc1C	-123*
CC1=NN(C(N)=S)C(=O)C1N=Nc1ccc(C)cc1C (stereo not drawn)	-102*
O=C1CN(C(=S)NC(=O)c2ccc(-c3ccccc3)cc2)CCN1	-79*
C=CCn1c(=O)c2ccccc2n2c(Sc3nnnn3-c3ccccc3)nnc12	-74*
SMILES	aSyn 5UTR act
CCOC(=O)CSc1nc2ccccc2c(=O)n1NC(=O)c1ccccc1	-66*
Cc1cccn2cc(-c3ccc4c(c3)NC(=O)CO4)nc12	-97*
Cc1ccc(-c2nc(-c3ccccn3)no2)cc1	99
COc1ccc(NC(=O)c2cnc(SC)nc2)cc1	-124*
COc1ccc(/C=N/NC(=O)c2ccoc2C)cc1OC	-73*
Cc1ccc(NC(=O)c2cc3ccccc3oc2=O)cc1S(=O)(=O)N(C)C	73
C/C(=N\Nc1cccc([N+](=O)[O-])c1)c1cc2ccccc2o1	-166*
O=C1c2ccccc2NC(c2ccccc2O)N1c1ccc(F)cc1 (stereo not drawn)	-98*
O=C1CCC(=O)N1CCCCCc1nc(-c2ccccc2)no1	-104*
COc1ccc(Cc2nc3ccc(C(=O)N(C)CCn4ccnc4)cc3o2)cc1OC	-78*
O=S(=O)(c1ccc(OCc2nc3ccccc3s2)c(Cl)c1)N1CCOCC1	-141*
O=C(Nc1nc2c(s1)CCCC2=O)c1cnccn1	-88*
Cc1ccc(/C=N/Nc2nc(C(C)(C)C)cs2)o1	-123*
O=C(NCCSc1ccccc1)c1ccccc1Cl	-82*
N=c1c(S(=O)(=O)c2ccc(Br)cc2)cc2c(=O)n3ccccc3nc2n1C1CCCC1	50
CCOc1ccc(NC(=O)Nc2cccc(C)n2)cc1	-143*
Cn1/c(=N\NC(=O)C2CCCCC2)sc2ccccc21	-141*
COc1ccc(/C=C2\CN(Cc3ccccc3)C/C(=C\c3ccc(OC)c(O)c3)C2=O)cc1O	107
CCOc1ccc(C2C=C(c3ccccc3)Nc3nnnn32)cc1 (stereo not drawn)	-152*
O=c1[nH]c(-c2ccccn2)cc2ccccc12	-118*
CS(=O)(=O)c1ccc(C(=O)Nc2ccc(-c3nc4ccccc4[nH]3)cc2)cc1	-67*
CCn1c(=O)c(C(=O)Nc2ccccc2C)c(O)c2ccccc21	-81*
CN(CC(=O)Nc1ccc2c(c1)OCO2)S(=O)(=O)c1cccs1	-76*
CCOC(=O)c1c(C)oc2c1c(C(c1cccnc1)N1CCOCC1)c(O)c1ccccc12 (stereo not drawn)	-245*
COc1ccc(/C=C2\SC(=N)N(c3nccs3)C2=O)cc1OC	65
SMILES	aSyn 5UTR act
C=CCn1c2ccccc2c(=O)c2cc(C#CC3(O)CCCCC3)ccc21	-170*
CC(C)Cc1cc(C(=O)NCc2ccco2)no1	-92*
c1ccc(CNc2nc3ccccc3[nH]2)cc1	-79*
Cc1ccc(N=Nc2c(N)n[nH]c2N)cc1	-93*
Cc1cccn2c(=O)c(C(=O)NC3CCCCC3)c(O)nc12	-66*
CCCCS/C(N)=N/N=C/c1ccccc1O	-153*
Cc1ccsc1CCNC(=O)C1CCC(=O)N(CCc2cccc(F)c2)C1 (stereo not drawn)	-102*
Cc1nc(Nc2cnc(/C=C/c3cc(C(=O)Nc4cccc(C(F)(F)F)c4)ccc3C)cn2)cc(N2CCNCC2)n1	81
O=C(Nc1nnc(CC2=CCCCC2)s1)c1cccs1	-93*
CC(=O)Nc1sc(C)c(C)c1C(=O)OCCOc1ccccc1	-130*
O=C(CC1CCCC1)Nc1nc2ccccc2[nH]1	-123*
CCC(=O)N1CCN(c2nc3ccc(Br)cc3s2)CC1	-117*
COc1cc(/C=N/N(C)c2ccccc2)ccc1O	-156*
COc1ccc(-c2nc3cc(NC(=O)Cc4ccc(OC)c(OC)c4)ccc3o2)cc1	-69*
C=CCc1ccc(OCCOc2cccc3ccc(C)nc23)c(OC)c1	-69*
COc1ccc(/C=C/c2nc3ccccc3n2C)cc1	109
O=C(Cc1ccccc1[N+](=O)[O-])NCc1ccc2c(c1)OCO2	-123*
COc1ccc(/C=C2\CCC/C(=C\C=N\N(C)C)C2=O)cc1	-427*
COc1ccc(NC(=O)c2cc(-c3ccccc3Cl)on2)cc1OC	-96*
COc1ccc2c(c1)CC/C(=C\C=C\c1ccccc1)C2=O	-64*
Oc1[nH]c2ccccc2c1/C=N/c1nccs1	-145*
Cc1ccn2c(c1)nc(=S)n2C(=O)c1ccccc1	-100*
COC(=O)C1=C(N)Oc2cc(N(C)C)ccc2C1c1ccccc1OC (stereo not drawn)	83
CC(C)Cc1ccc(/C=C/C(=O)NC2CC2)cc1	-108*
Cc1ccccc1Cn1nnc(-c2ccc3c(c2)OCO3)n1	-168*
SMILES	aSyn 5UTR act
Cn1cc(/C=C2/SC(=O)N(c3ccccc3)C2=O)c2ccccc21	-221*
Cn1nnnc1Sc1ncnc2scc(-c3ccc(F)cc3)c12	-89*
O=C(O)c1ccc(-c2nc(-c3ccccc3Cl)cs2)cc1	-118*
CCOc1ccc2c(c1)C(C)=CC(C)(C)N2S(=O)(=O)c1ccc(C)cc1	103
Cc1ccc(-c2cc(-c3ccccc3Cl)[nH]n2)c(O)c1	-221*
COc1ccc(Nc2nc(N3CCCC3)nc3ccccc23)c(OC)c1	-81*
Cc1c(C(=O)Nc2cnccn2)oc2ccccc12	-107*
CN1CCN(c2ccc(-c3cccc(NC(=O)COc4ccc(Cl)cc4)c3)nn2)CC1	-131*
C=CCSc1n[nH]c(-c2ccc(OCCC)cc2)n1	-164*
CCNc1oc(/C=C/c2ccc(OCC)cc2)nc1C#N	-188*
